Source: the supplement of paper PMC13380429

What was measured:
[1] = test system: Vero E6 infected with SARS-CoV-2; test: morphology score (similarity to uninfected cells); higher = more like uninfected cells; settings: 24 h
[2] = test system: Vero E6 infected with SARS-CoV-2; test: SARS-CoV-2 infection rate relative to infected DMSO; higher = more infection, active = 60 or less; settings: 24 h

Row | Structure (SMILES) | morphology score [1] | SARS-CoV-2 infection rate [2]
1 | O=C(O)CCc1c[nH]c2ccccc12 (10 µM) | 0.0821 | 104% (inactive)
2 | CN(C)c1cccc(-c2c3c(=O)n(-c4ccccc4Cl)[nH]c3cc(=O)n2C)c1 (10 µM) | 0.165 | 112% (inactive)
3 | C[n+]1cccc(C(=O)[O-])c1 [trigonelline] (0.833333 µM) | 0.0676 | 108% (inactive)
4 | Cc1c(C)c2c(c(C)c1OC(=O)CCC(=O)O)CC[C@@](C)(CCC[C@H](C)CCC[C@H](C)CCCC(C)C)O2 [D-alpha-tocopheryl-succinate] (10 µM) | 0.0385 | 101% (inactive)
5 | COc1cc2c(cc1OC)-c1cc3ccc(OC)c(OC)c3c[n+]1CC2 [palmatine-chloride] (10 µM) | 0.189 | 92% (inactive)
6 | NCCCC[C@H](NC(=O)[C@@H](Cc1cc(Br)c(O)c(Br)c1)NC(=O)N1CCC(N2Cc3ccccc3NC2=O)CC1)C(=O)N1CCN(c2ccncc2)CC1 (10 µM) | 0.0352 | 110% (inactive)
7 | CC(=O)Oc1ccccc1C(=O)Nc1ncc([N+](=O)[O-])s1 [nitazoxanide] (10 µM) | 0.224 | 88% (inactive)
8 | Oc1ccc(Nc2nc(-c3ccc(Cl)cc3)cs2)cc1 (10 µM) | 0.129 | 106% (inactive)
9 | CN1[C@@H]2CC[C@H]1C[C@@H](OC(=O)c1cc(Cl)cc(Cl)c1)C2 [bemesetron] (10 µM) | 0.216 | 89.5% (inactive)
10 | N#Cc1c(-c2ccccc2)cc(-c2cc(Br)ccc2O)[nH]c1=O (10 µM) | 0.048 | 110% (inactive)
11 | N#CC1(c2ccc(NC(=O)c3cccnc3NCc3ccncc3)cc2)CCCC1 [apatinib] (10 µM) | 0.31 | 107% (inactive)
12 | Cn1cnc2c(NCc3ccccc3)nc(NCCO)nc21 [olomoucine] (10 µM) | 0.0162 | 98.5% (inactive)
13 | CC[n+]1c(-c2ccccc2)c2cc(N)ccc2c2ccc(N)cc21 [homidium] (10 µM) | 0.276 | 99.5% (inactive)
14 | CC(C)Oc1ccc2c(=O)c3cc(C(=O)O)ccc3oc2c1 (10 µM) | 0.0971 | 100% (inactive)
15 | C[C@]12C=CC(=O)C=C1CC[C@@H]1[C@@H]2C(=O)C[C@@]2(C)[C@H]1CC[C@]2(O)C(=O)CO [prednisone] (10 µM) | -0.177 | 108% (inactive)
16 | CC1=C(CCC(=O)O)c2cc3[nH]c(cc4nc(cc5[nH]c(cc1n2)c(C)c5C(C)O)C(C)=C4C(C)O)c(C)c3CCC(=O)O (configuration not stated) [hematoporphyrin] (10 µM) | -0.184 | 116% (inactive)
17 | Cc1c(C(=O)N2CCOc3ccc(-c4ccc(N)nc4)cc3C2)ccc(S(C)(=O)=O)c1F (0.833333 µM) | -0.0918 | 110% (inactive)
18 | Nc1nc2c(ncn2COC(CO)CO)c(=O)[nH]1 [ganciclovir] (10 µM) | 0.108 | 97% (inactive)
19 | CC[C@H](C)[C@@H]([C@@H](CC(=O)N1CCC[C@H]1[C@H](OC)[C@@H](C)C(=O)N[C@@H](Cc1ccccc1)c1nccs1)OC)N(C)C(=O)[C@@H](NC(=O)[C@H](C(C)C)N(C)C)C(C)C [dolastatin-10] (0.833333 µM) | 0.0156 | 106% (inactive)

Row | Structure (SMILES) | morphology score [1] | SARS-CoV-2 infection rate [2]
20 | O=C(O)COc1ccc(OCCNC[C@H](O)COc2ccccc2)cc1 (10 µM) | -0.002 | 104% (inactive)
21 | CC(C)c1ccc(CC(=O)N2CCC[C@@H](c3cccc(OC(C)(C)C(=O)O)c3)C2)cc1 (10 µM) | 0.109 | 96% (inactive)
22 | CC(C)(O)CNc1nc(Nc2ccnc(C(F)(F)F)c2)nc(-c2cccc(C(F)(F)F)n2)n1 [enasidenib] (10 µM) | 0.237 | 100% (inactive)
23 | C[C@@H]([C@H](O)c1ccc(O)cc1)N1CCC(Cc2ccccc2)CC1 (racemic) [ifenprodil] (10 µM) | 0.0632 | 100% (inactive)
24 | CC(=O)[C@@]1(O)CC[C@H]2[C@@H]3C[C@H](C)C4=CC(=O)C=C[C@]4(C)[C@@]3(F)[C@@H](O)C[C@@]21C [fluorometholone] (10 µM) | 0.02 | 110% (inactive)
25 | CC(C)n1c(=O)n(C(=O)N[C@H]2C[C@H]3CC[C@@H](C2)N3C)c2ccccc21 (10 µM) | 0.0156 | 106% (inactive)
26 | CCC/N=C1\S/C(=C\c2ccc(OC[C@H](O)CO)c(Cl)c2)C(=O)N1c1ccccc1C [ponesimod] (10 µM) | -0.2 | 108% (inactive)
27 | NC(=O)c1ccc2[nH]ccc2c1 (10 µM) | 0.192 | 87.5% (inactive)
28 | CCCC(=O)Nc1cccc(NC(=O)c2ccccc2Br)c1 (10 µM) | -0.131 | 110% (inactive)
29 | CC(=O)OCC(=O)[C@@]12OC(C)(C)O[C@@H]1C[C@H]1[C@@H]3C[C@H](F)C4=CC(=O)C=C[C@]4(C)[C@@]3(F)[C@@H](O)C[C@@]12C [fluocinonide] (10 µM) | 0.184 | 104% (inactive)
30 | O=C(O)c1ccccc1Nc1cccc(C(F)(F)F)c1 [flufenamic-acid] (10 µM) | 0.156 | 99.5% (inactive)
31 | CC1=C(/C=C/C(C)=C/C=C/C(C)=C/C(=O)O)C(C)(C)CCC1 [tretinoin] (10 µM) | -0.0366 | 104% (inactive)
32 | COc1cc([C@@H]2c3cc4c(cc3[C@@H](O[C@@H]3O[C@@H]5CO[C@@H](C)O[C@H]5[C@H](O)[C@H]3O)[C@H]3COC(=O)[C@H]23)OCO4)cc(OC)c1O [etoposide] (10 µM) | -0.114 | 104% (inactive)
33 | CCNC(=O)CCC/C=C\C[C@@H]1[C@@H](/C=C/[C@@H](O)CCc2ccccc2)[C@H](O)C[C@@H]1O [bimatoprost] (10 µM) | 0.0397 | 103% (inactive)
34 | CCn1nc(C)c2c1C(c1ccccc1)=NCC(=O)N2 [ripazepam] (10 µM) | 0.0297 | 109% (inactive)
35 | CNC(=O)c1cc(Oc2ccc(NC(=O)Nc3ccc(Cl)c(C(F)(F)F)c3)cc2)ccn1 [sorafenib] (0.833333 µM) | -0.246 | 118% (inactive)
36 | C=CCN(C)CCCCCCOc1ccc(C(=O)c2ccc(Br)cc2)c(F)c1 (10 µM) | 0.728 | 33.5% (active)
37 | N#Cc1ccc(N(Cc2ccc(Br)cc2)n2cnnc2)cc1 (10 µM) | 0.208 | 102% (inactive)
38 | CC(C)(Sc1ccc(CCN(CCCCC2CCCCC2)C(=O)NC2CCCCC2)cc1)C(=O)O (10 µM) | 0.13 | 117% (inactive)

Row | Structure (SMILES) | morphology score [1] | SARS-CoV-2 infection rate [2]
39 | CC(C)NC[C@@H](C(=O)N1CCN(c2ncnc3c2[C@H](C)C[C@H]3O)CC1)c1ccc(Cl)cc1 (10 µM) | 0.0963 | 96% (inactive)
40 | CC[C@H]1OC(=O)[C@H](C)[C@@H](O[C@H]2C[C@@](C)(OC)[C@@H](O)[C@H](C)O2)[C@H](C)[C@@H](O[C@@H]2O[C@H](C)C[C@H](N(C)C)[C@H]2O)[C@](C)(O)C[C@@H](C)C(=O)[C@H](C)[C@@H](O)[C@]1(C)O [erythromycin] (10 µM) | -0.171 | 102% (inactive)
41 | CC1OC2(CS1)CN1CCC2CC1 (configuration not stated) [cevimeline] (10 µM) | 0.0787 | 98% (inactive)
42 | CCC[S+]([O-])c1ccc2[nH]c(NC(=O)OC)nc2c1 (configuration not stated) [albendazole-oxide] (10 µM) | 0.034 | 110% (inactive)
43 | CN1CCC[C@@H](CC2c3ccccc3Sc3ccccc32)C1 (racemic) [metixene] (0.833333 µM) | 0.383 | 86% (inactive)
44 | CC(C(=O)O)c1ccc2c(c1)[nH]c1ccc(Cl)cc12 (configuration not stated) [carprofen] (10 µM) | -0.0165 | 108% (inactive)
45 | CC(C)(C)NCC(O)COc1cccc2c1CCC(=O)N2 (configuration not stated) [carteolol] (10 µM) | 0.111 | 96.5% (inactive)
46 | Cn1cc(C[C@@H](N)C(=O)O)c2ccccc21 [indoximod] (10 µM) | 0.183 | 110% (inactive)
47 | NC(=O)c1nc(F)cnc1O [Favipiravir] (10 µM) | 0.0924 | 108% (inactive)
48 | O=C1NCN(c2ccccc2)C12CCN(CC1COc3ccccc3O1)CC2 (configuration not stated) [spiroxatrine] (10 µM) | -0.179 | 114% (inactive)
49 | CO[C@H](C(=O)[C@@H](O)[C@@H](C)O)[C@@H]1Cc2cc3cc(O[C@H]4C[C@@H](O[C@H]5C[C@@H](O)[C@H](O)[C@@H](C)O5)[C@@H](O)[C@@H](C)O4)c(C)c(O)c3c(O)c2C(=O)[C@H]1O[C@H]1C[C@@H](O[C@H]2C[C@@H](O[C@H]3C[C@](C)(O)[C@H](O)[C@@H](C)O3)[C@H](O)[C@@H](C)O2)[C@H](O)[C@@H](C)O1 [plicamycin] (10 µM) | -0.159 | 104% (inactive)
50 | CC(C)(S)C(N)C(=O)O (stereo in doubt) [penicillamine-(racemic)] (10 µM) | 0.0971 | 100% (inactive)
51 | CCCc1nc(C)c2c(=O)nc(-c3cc(S(=O)(=O)N4CCN(CC)CC4)ccc3OCC)[nH]n12 [vardenafil] (10 µM) | 0.227 | 97.5% (inactive)
52 | CCN(C(=O)c1c(O)c2c(Cl)cccc2n(C)c1=O)c1ccccc1 [laquinimod] (10 µM) | 0.168 | 99% (inactive)
53 | Oc1cccc(O)c1 [resorcinol] (10 µM) | 0.0503 | 110% (inactive)
54 | COc1ccc(-c2cc3c(C)nc(N)nc3n([C@H]3CC[C@H](OCCO)CC3)c2=O)cn1 (0.833333 µM) | 0.0503 | 102% (inactive)
55 | CN[C@@H](C)CC1CCCCC1 [propylhexedrine] (10 µM) | -0.0197 | 110% (inactive)
56 | CCN(CC)CCCCNc1ncc2cc(-c3c(Cl)cccc3Cl)c(NC(=O)NC(C)(C)C)nc2n1 (0.833333 µM) | 0.085 | 117% (inactive)
